The supplement of paper PMC8728848
This is one part of a sample in which the strongest signals are shown more often than they occur.

B1: Epa22 (Candida glabrata) (protein)
chain: MGSSHHHHHHSSGLVPRGSHMKRALSSQNPFGYPIGCSPQSTNVIPGLTMELYSYPIVSGTPPNCYDASYVDPEYPRTGYLKRKMIGKSTGVTGSLNYKFSVEKACMVKYGNLPAGYNYNEPLTVSNFTMLLYGYFKPQTSGIHTFFVNADDLLYINFGAGNAFDCCKREDSKFKLGEYVAYDIWHVDSSKNKVSLNLEKDVYYPIRMFFNNIGKDSSLDLSFSVNGAVEHITDFSGYLYSVPDQPDACPAPIGYDTTCK
B2: CBM32-4 (Clostridium perfringens), P26831 (protein)
chain: MGSSHHHHHHSSGLVPRGSHMASVYEPSLVDAYVGDDGAKKAVDGDLKTRVKFLGAPSTGDTIVYDLGQEILVDNLKYVVLDTEVDHVRDGKIQLSLDGETWTDAINIGDGVENGVDDMFSTPLKNGYKHGNQSGGIVPIDSAYVEGDNLNQKARYVRILFTAPYRHRWTVINELMINNGEYIPTVNDPT

How the values were obtained:
Experiment in all cases: glycan array binding signal (z-score within array); higher = stronger binding
Settings in all cases: glycan notation: IUPAC condensed, linker removed
[1] = target: GlcNAc(b1-2)Man(a1-3)[GlcNAc(b1-4)][GlcNAc(b1-2)Man(a1-6)]Man(b1-4)GlcNAc(b1-4)[Fuc(a1-6)]GlcNAc
Method in brief: (§1)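 The binding signal is a Z-score computed within each array and averaged over linkers. Arrays of the same protein sequence at different concentrations or buffers were also averaged together. Data originate from 3228 arrays in the Consortium for Functional Glycomics database, kept only where the protein sequence was available.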

[2] = target: GlcNAc(b1-2)[GlcNAc(b1-4)]Man(a1-3)[GlcNAc(b1-2)Man(a1-6)]Man(b1-4)GlcNAc(b1-4)GlcNAc
Method in brief: as §1

[3] = target: GlcNAc(b1-3)Gal(b1-4)GlcNAc
Method in brief: as §1

[4] = target: GlcNAc(b1-3)Gal(b1-4)GlcNAc(b1-2)Man(a1-3)[GlcNAc(b1-3)Gal(b1-4)GlcNAc(b1-2)Man(a1-6)]Man(b1-4)GlcNAc(b1-4)GlcNAc
Method in brief: as §1

[5] = target: GlcNAc(b1-3)Gal(b1-4)GlcNAc(b1-3)Gal(b1-4)GlcNAc(b1-3)Gal(b1-4)GlcNAc(b1-2)[GlcNAc(b1-3)Gal(b1-4)GlcNAc(b1-3)Gal(b1-4)GlcNAc(b1-3)Gal(b1-4)GlcNAc(b1-6)]Man(a1-6)[GlcNAc(b1-3)Gal(b1-4)GlcNAc(b1-3)Gal(b1-4)GlcNAc(b1-3)Gal(b1-4)GlcNAc(b1-2)Man(a1-3)]Man(b1-4)GlcNAc(b1-4)[Fuc(a1-6)]GlcNAc
Method in brief: as §1

[6] = target: GlcNAc(b1-3)[GlcNAc(b1-4)][GlcNAc(b1-6)]GlcNAc
Method in brief: as §1

Man(a1-6)Man = target: Man(a1-6)Man
Method in brief: as §1

[7] = target: Neu5Ac(a2-3)Gal(b1-3)[Fuc(a1-4)]GlcNAc(b1-3)Gal(b1-4)[Fuc(a1-3)]GlcNAc
Method in brief: as §1

[8] = target: Neu5Ac(a2-3)Gal(b1-4)GlcNAc(b1-2)Man(a1-3)[Neu5Ac(a2-3)Gal(b1-4)GlcNAc(b1-2)Man(a1-6)]Man(b1-4)GlcNAc(b1-4)GlcNAc
Method in brief: as §1

[9] = target: Neu5Ac(a2-3)Gal(b1-4)GlcNAc(b1-3)Gal(b1-4)GlcNAc(b1-6)[Gal(b1-3)]GalNAc
Method in brief: as §1

[10] = target: Neu5Ac(a2-3)Gal(b1-4)[Fuc(a1-3)]GlcNAc(b1-3)Gal
Method in brief: as §1

[11] = target: Neu5Ac(a2-3)Gal(b1-4)[Fuc(a1-3)]GlcNAc(b1-3)Gal(b1-4)[Fuc(a1-3)]GlcNAc(b1-3)Gal(b1-4)[Fuc(a1-3)]GlcNAc
Method in brief: as §1

[12] = target: Neu5Ac(a2-6)Gal(b1-4)GlcNAc(b1-2)Man(a1-6)Man(b1-4)GlcNAc(b1-4)GlcNAc
Method in brief: as §1

[13] = target: Neu5Ac(a2-6)Gal(b1-4)GlcNAc(b1-3)[Neu5Ac(a2-6)Gal(b1-4)GlcNAc(b1-6)]GalNAc
Method in brief: as §1

[14] = target: Neu5Ac(a2-8)Neu5Ac(a2-3)Gal(b1-3)GalNAc(b1-4)[Neu5Ac(a2-8)Neu5Ac(a2-3)]Gal(b1-4)Glc
Method in brief: as §1

[15] = target: Fuc(a1-2)Gal(b1-4)GlcNAc6S
Method in brief: as §1

[16] = target: Fuc(a1-2)Gal(b1-4)[Fuc(a1-3)]GlcNAc(b1-3)Gal(b1-4)[Fuc(a1-3)]GlcNAc(b1-3)Gal(b1-4)[Fuc(a1-3)]GlcNAc
Method in brief: as §1

[17] = target: Fuc(a1-2)Gal6S(b1-4)Glc6S
Method in brief: as §1

Fuc(a1-2)[Gal(a1-3)]Gal = target: Fuc(a1-2)[Gal(a1-3)]Gal
Method in brief: as §1

[18] = target: Fuc(a1-2)[GalNAc(a1-3)]Gal(b1-4)GlcNAc
Method in brief: as §1

Gal3S(b1-4)GlcNAc = target: Gal3S(b1-4)GlcNAc
Method in brief: as §1

Gal3S4S(b1-4)GlcNAc = target: Gal3S4S(b1-4)GlcNAc
Method in brief: as §1

Gal3S6S(b1-4)GlcNAc6S = target: Gal3S6S(b1-4)GlcNAc6S
Method in brief: as §1

Gal6S(b1-4)Glc6S = target: Gal6S(b1-4)Glc6S
Method in brief: as §1

Gal6S(b1-4)GlcNAc6S = target: Gal6S(b1-4)GlcNAc6S
Method in brief: as §1

[19] = target: GlcNAc(b1-2)Gal(b1-3)GalNAc
Method in brief: as §1

Man(a1-2)Man(a1-3)Man = target: Man(a1-2)Man(a1-3)Man
Method in brief: as §1

[20] = target: Man(a1-2)Man(a1-3)[Man(a1-2)Man(a1-6)]Man(a1-6)[Man(a1-2)Man(a1-2)Man(a1-3)]Man
Method in brief: as §1

Neu5Ac(a2-3)Gal(b1-4)Glc = target: Neu5Ac(a2-3)Gal(b1-4)Glc
Method in brief: as §1

[21] = target: Neu5Ac(a2-6)Gal(b1-4)GlcNAc(b1-2)Man(a1-6)[Gal(b1-4)GlcNAc(b1-2)Man(a1-3)]Man(b1-4)GlcNAc(b1-4)GlcNAc
Method in brief: as §1

Neu5Ac(a2-6)GalNAc = target: Neu5Ac(a2-6)GalNAc
Method in brief: as §1

Binder	glycan array binding signal (z-score) [1]	glycan array binding signal (z-score) [2]	glycan array binding signal (z-score) [3]	glycan array binding signal (z-score) [4]	glycan array binding signal (z-score) [5]	glycan array binding signal (z-score) [6]	glycan array binding signal (z-score) (Man(a1-6)Man)	glycan array binding signal (z-score) [7]	glycan array binding signal (z-score) [8]	glycan array binding signal (z-score) [9]	glycan array binding signal (z-score) [10]	glycan array binding signal (z-score) [11]	glycan array binding signal (z-score) [12]	glycan array binding signal (z-score) [13]	glycan array binding signal (z-score) [14]	glycan array binding signal (z-score) [15]	glycan array binding signal (z-score) [16]	glycan array binding signal (z-score) [17]	glycan array binding signal (z-score) (Fuc(a1-2)[Gal(a1-3)]Gal)	glycan array binding signal (z-score) [18]	glycan array binding signal (z-score) (Gal3S(b1-4)GlcNAc)	glycan array binding signal (z-score) (Gal3S4S(b1-4)GlcNAc)	glycan array binding signal (z-score) (Gal3S6S(b1-4)GlcNAc6S)	glycan array binding signal (z-score) (Gal6S(b1-4)Glc6S)	glycan array binding signal (z-score) (Gal6S(b1-4)GlcNAc6S)	glycan array binding signal (z-score) [19]	glycan array binding signal (z-score) (Man(a1-2)Man(a1-3)Man)	glycan array binding signal (z-score) [20]	glycan array binding signal (z-score) (Neu5Ac(a2-3)Gal(b1-4)Glc)	glycan array binding signal (z-score) [21]	glycan array binding signal (z-score) (Neu5Ac(a2-6)GalNAc)
B1	-0.35	-0.368	-0.312	-0.39	-0.37	-0.383	-0.371	-0.409	-0.356	-0.248	-0.385	-0.375	-0.426	-0.246	-0.003																
B2																-0.104	-0.29	4.3	-0.4	-0.266	-0.195	3.87	5.67	4.96	4.9	-0.264	-0.021	-0.564	-0.183	-0.336	-0.363
